Measurements reported in PubChem BioAssay (NCATS).
Inconclusive results are not listed. A call without a number means that no potency is given here. Activity calls are given as the source filed them. Calls come from the whole dose curve; as a rule, active = well fitted curve in the direction sought with a large enough effect; inconclusive = small, poorly fitted or top-dose-only effect, or another doubt; inactive = no such curve, though single readings can be large; an effect the other way counts as inactive or inconclusive.

What was measured:
[1] = biological target: Phenylethanolamine N-methyltransferase (Homo sapiens) (UniProt P11086); test: Confirmatory Screen for Target Class Profiling of Small Molecule Inhibitors of Methyltransferases (AID 1745852); settings: MTase-Glo luminescence, SAH detection, recombinant enzyme; measured here: PNMT max response; stronger effect = lower value
[2] = biological target: Metallo-beta-lactamase type 2 (Klebsiella pneumoniae) (UniProt C7C422); test: qHTS to identify inhibitors of the New Delhi Metallo-beta-lactamase (NDM): assay validation screen against the NCATS LOPAC Collection (AID 1794843); settings: NDM-1 enzyme, nitrocefin hydrolysis, absorbance 485 nm; series mostly up to 38.4 µM
How it was run: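 Absorbance at 485 nm from nitrocefin turnover (50 uM solution added), read at plateau, gives the read-out. Compounds in DMSO were incubated first with 2 nM final NDM-1 in pH 7.0 HEPES buffer containing 1 uM ZnSO4 and 0.01% Tween20.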

[3] = biological target: Glutathione peroxidase 1 (Homo sapiens) (UniProt P07203); test: Primary qHTS Assay for Inhibitors of Recombinant Selenoprotein Glutathione Peroxidase 1 (GPX1) (AID 1845191); settings: recombinant GPX1, GR-coupled NADPH fluorescence, 15 min; series mostly up to 48.8 µM; note: nearly all actives have a fitted effect of over 65% in size
How it was run: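 GPX1 10 nM, GR 100 nM, GSH 1 mM, NADPH 0.5 mM, CHP 0.5 mM (final). 30-min cpd preincubation, RT. Ex340/Em450 read t=0, t=15 min.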

[4] = biological target: Phospholipid hydroperoxide glutathione peroxidase GPX4 (Homo sapiens) (UniProt P36969); test: Primary qHTS Assay for Inhibitors of Recombinant Selenoprotein Glutathione Peroxidase 4 (GPX4) (AID 1845192); settings: recombinant GPX4, GR-coupled NADPH fluorescence, 15 min; series mostly up to 50 µM; note: nearly all actives have a fitted effect of over 65% in size
How it was run: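 qHTS, GR-coupled: GPX4 200 nM + cpd 30 min RT → GSH 1 mM, NADPH 0.5 mM, GR 100 nM → CHP 0.5 mM start; fluor 340/450 at t0 and t15 min; no-enzyme wells as control.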

Sequence of Phospholipid hydroperoxide glutathione peroxidase GPX4 (Homo sapiens) (P36969 whole entry, looked up): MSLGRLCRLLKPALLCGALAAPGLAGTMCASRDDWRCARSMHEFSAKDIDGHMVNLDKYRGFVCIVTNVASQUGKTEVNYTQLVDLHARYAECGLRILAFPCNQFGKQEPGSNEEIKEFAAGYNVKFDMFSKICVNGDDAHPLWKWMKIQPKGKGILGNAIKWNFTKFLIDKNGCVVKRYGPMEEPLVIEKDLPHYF
Sequence of Phenylethanolamine N-methyltransferase (Homo sapiens) (P11086 whole entry, looked up): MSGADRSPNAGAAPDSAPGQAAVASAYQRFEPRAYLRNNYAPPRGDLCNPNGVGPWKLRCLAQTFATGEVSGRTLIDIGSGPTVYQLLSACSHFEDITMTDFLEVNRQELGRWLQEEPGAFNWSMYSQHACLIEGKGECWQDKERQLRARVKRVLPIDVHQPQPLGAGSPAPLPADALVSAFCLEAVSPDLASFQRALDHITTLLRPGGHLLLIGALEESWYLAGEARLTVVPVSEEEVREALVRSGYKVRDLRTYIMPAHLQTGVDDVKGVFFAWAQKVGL
Sequence of Metallo-beta-lactamase type 2 (Klebsiella pneumoniae) (C7C422 whole entry, looked up): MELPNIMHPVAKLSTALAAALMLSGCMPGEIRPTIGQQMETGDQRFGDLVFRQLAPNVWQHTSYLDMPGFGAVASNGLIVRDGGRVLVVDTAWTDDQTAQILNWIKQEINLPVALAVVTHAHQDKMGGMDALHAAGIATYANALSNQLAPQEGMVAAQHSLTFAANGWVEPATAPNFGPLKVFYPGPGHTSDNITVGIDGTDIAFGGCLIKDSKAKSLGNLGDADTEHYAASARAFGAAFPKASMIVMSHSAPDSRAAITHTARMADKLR
Sequence of Glutathione peroxidase 1 (Homo sapiens) (P07203 whole entry, looked up): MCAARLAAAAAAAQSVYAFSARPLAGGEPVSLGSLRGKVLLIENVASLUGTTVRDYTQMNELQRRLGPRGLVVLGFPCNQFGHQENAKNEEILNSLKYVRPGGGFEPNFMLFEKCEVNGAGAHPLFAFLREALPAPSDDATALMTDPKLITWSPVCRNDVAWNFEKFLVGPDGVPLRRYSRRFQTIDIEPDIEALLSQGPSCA

Structure (SMILES) | activity [1] [%] | Potency [2] | Potency [3] | Potency [4]
COc1ccccc1CNCCCCCCNCCCCCCCCNCCCCCCNCc1ccccc1OC | 2.9 | inactive | inactive | inactive
O=C1NCc2c1c1c3ccccc3[nH]c1c1[nH]c3ccccc3c21 | -28.7 | inactive | inactive | inactive
OCC1O[C@H]([S-])[C@H](O)[C@@H](O)[C@@H]1O.[Au+] (stereo partly specified) | -1.84 | – | – | inactive
O=C(O)CC[C@@H](C(=O)O)N1C(=O)c2ccccc2C1=O | -4.01 | inactive | inactive | inactive
CC(C)(C)c1ccc(S(=O)(=O)/C=C/C#N)cc1 | 5.53 | inactive | inactive | –
Oc1cc(O)cc(/C=C/c2ccc(O)c(O)c2)c1 | -8.17 | inactive | inactive | inactive
COCCOc1cc2nc[nH]c(=O)c2cc1OCCOC | – | inactive | inactive | –
NO | 4.25 | inactive | inactive | inactive
CN1CCc2cccc3c2C1Cc1ccc(O)c(O)c1-3 (stereo unspecified) | 3.44 | inactive | inactive | inactive
